# Pf growth 96h = inhibits malaria parasite growth, 96 h. P. falciparum luciferase reporter growth, 96 h. Potency, µM (doses to about 28.7 µM), usual class: inhibitors. 320,000 tested, 6.9% active
#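 P. falciparum expressing integrated firefly luciferase, in erythrocytes at 2% hematocrit, 0.05% parasitemia, incubated with compounds 96 h at 37 C, 5% CO2. Growth inhibition read as loss of luminescence; two-generation exposure targets delayed-death apicoplast inhibitors.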
# Cycloheximide cs = counter-screen hit for Shiga toxin inhibitors, cycloheximide. cell reporter, cycloheximide protein synthesis inhibition counterscreen. max response, %. 300,000 tested, 12% active. AID 2314; in the data active = max response mostly above about 13%, no sharp cut-off; inactive = mostly below about 14%; note: read at 38.3 µM for the half of the compounds with a filed dose
# HCV inh = inhibitors of hepatitis C virus infection. Potency, µM (highest dose often 41.8 µM), actives largely listed as inhibitors. 340,000 tested, 3.4% active. Huh7.5.1 HCVcc-Cre infection, luciferase reporter, 44 h
#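 After 44 h co-culture of compound, cells and HCVcc-Cre (~0.5 moi), substrate is added for 15 min at room temperature and luciferase measured over 15 sec. Cells were seeded at 1,000/well and pre-cultured 4 h.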
# Pf growth 48h = P. falciparum growth inhibition at 48 hours (one generation) | P. falciparum luciferase growth in erythrocytes, 48 h | Potency, µM (series often up to 28.7 µM), actives largely listed as inhibitors | 310,000 tested, 5.9% active | AID 504832
#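 Luciferase-expressing parasites in RBCs, 2% Hct / 0.1% parasitemia final; RPMI 1640 + 0.5% Albumax; 37 C, 5% CO2, one generation; luminescence read-out, lower signal = inhibition.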
# Shiga toxin inh = Shiga toxin inhibition; Vero cells, Shiga toxin protein synthesis inhibition reporter; inhibition, % at 38.7 µM; 290,000 tested, 9.2% active; in the data active = inhibition mostly above about 28%, no sharp cut-off; inactive = mostly below about 43%
# AMA1-RON2 inh = disrupts binding of P. falciparum AMA1 to RON2. AlphaScreen AMA1-biotinylated RON2 peptide binding. Potency, µM (highest dose often 58.2 µM), hits mostly inhibitors. 360,000 tested, 0.2% active; note: nearly all actives have a fitted effect of over 45% in size
#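 AMA1 (3D7) with his tag at 25 nM final met compounds first, then biotinylated RON2 peptide at 25 nM; detection used donor plus acceptor beads, 10 µg/mL apiece, read by AlphaScreen after 30 min at room temperature.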
# Numbers stand for hits; 0 = inactive; ? = inconclusive; - = not tested or not shown; + = active, no number; [ ] = another dose, or the depositor's remark. Rows were chosen to be rich in hits. Some 21% of all compounds tested hit in one or more screens of this group. Unless noted, calls come from the whole dose curve; as a rule, active = well fitted curve in the direction sought with a large enough effect; inconclusive = small, poorly fitted or top-dose-only effect, or another doubt; inactive = no such curve, though single readings can be large; an effect the other way counts as inactive or inconclusive.
SMILES,Pf growth 96h,Cycloheximide cs,HCV inh,Pf growth 48h,Shiga toxin inh,AMA1-RON2 inh
Cn1c(SCc2ccc(Cl)cc2)nnc1-c1ccc2nonc2c1,0,0,0,0,0,0
Cc1ccccc1C(=O)NNC(=S)NC(=O)c1ccc(Cl)cc1Cl,0,0,0.562µM,-,0,0
Cc1nnc(SCc2nnc(-c3ccccc3Br)o2)n1-c1ccccc1,?,0,0,10µM,0,0
C=CCn1c(COC)nnc1SCC(=O)c1ccc(F)cc1,0,16,?,0,44,0
Cc1nc2cc(C)c(C)cc2s1,?,22,0,0,0,0
Cc1ccc(C(=O)CSc2nnc3ccccn23)c(C)c1,0,27,0,0,0,0
O=C(Nc1ccc(Br)cc1)c1ccccc1CC[N+](=O)[O-],0,0,?,?,0,0
CCO[C@H]1OC(C(=O)N2CCN(Cc3ccccc3)CC2)=C[C@@H](c2coc3ccccc3c2=O)[C@@H]1CCCO,?,0,0,?,0,0
N#C/C(=C(/O)C(Cl)(Cl)Cl)c1nc2ccccc2[nH]1,0,13,0,0,0,0
C/C(=N\Nc1ncc(Cl)cc1Cl)c1ccc(C#N)cc1,0,0,0,0,0,?
CC(=O)C(/C=N/c1cc(-c2ccc(C)cc2)nn1-c1ccccc1)=C(\C)O,0,55.8,0,0,93.2,0[2.32 µM]
Cc1oc(-c2ccccc2)cc1C(=O)NC1CCN(Cc2ccccc2)CC1,0,0,?,0,0,0
CN(CCC#N)C(=O)Cn1nc(Cc2ccncc2)c2ccccc2c1=O,13µM,0,0,-,0,0
Cc1ccc(C)c(C(=O)Nc2ccncc2)c1,2.1µM,0,0,?,-,0
CN1CCN(C(=S)NC(=O)/C=C/c2ccccc2)CC1,-,0,0,0,0,0
Nc1nc(SCc2ccccc2Cl)nc2nc3c(cc12)CCCC3,0,0,-,?,0,0
CCOc1ccc(/C=C/c2nc(C#N)c(NCCCOC)o2)cc1,0,0,0,?,0,0
O=C(Nc1cccc(S(=O)(=O)N2CCOCC2)c1)c1ccc2c(=O)n3c(nc2c1)CCCCC3,?,0,7.08µM,0,0,0
O=C(CSc1nnc(C2CC2)n1Cc1ccco1)NCC(F)(F)F,0,0,0,0,0,0
COc1cc(CCC(=O)OCC(=O)N2CCc3ccccc32)cc(OC)c1OC,0,0,0,0,0,0
CS(=O)(=O)N(CC(=O)NC1CCCC1)c1ccc(Oc2ccccc2)cc1,0,0,0,0,0,0
CC1(C(=O)NCc2cccc3ccccc23)CCN1C(=O)C1(c2ccccc2)CCCC1 (centres undefined),-,-,-,-,-,0
CCOCCCNC(=O)c1cn(C)c(=O)c2cc(OC)c(OC)cc12,?,0,0,0,0,0
CC(C)(C)CC(=O)NC(=S)NCCc1ccccc1,12µM,30,0,0,0,0
Cc1nn(C)c(-c2n[nH]c(=S)n2-c2ccccc2)c1Cl,0,0,0,0,+,0
SMILES,Pf growth 96h,Cycloheximide cs,HCV inh,Pf growth 48h,Shiga toxin inh,AMA1-RON2 inh
CSc1ncccc1C(=O)Nc1ccccc1N1CCOCC1,-,-,0,-,-,0[11.6 µM]
Cc1ccc(C2(CCNC(C)c3cccs3)CCOC(C(C)C)C2)cc1 (centres undefined),?,0,?,?,0,0
CC(C)c1cccc(C(C)C)c1NC(=O)CN1C(=O)NC2(CCCCCCC2)C1=O,?,-,0,0,-,0
Cc1ccn2cc(CCNC(=O)C3CC=CCC3C(=O)O)nc2c1 (centres undefined),0,20,0,0,77,0
Cc1sc2nc(CSCC(=O)NC3(C#N)CCCCC3)[nH]c(=O)c2c1C,0,-,0,?,-,0
CCOC(=O)c1cc(-c2ccc(F)cc2)n(CC(=O)NCc2cccnc2)c1C,2.6µM,0,0,?,0,0
Cc1ccc(-c2csc3nnc(SCC(=O)NCc4ccc5c(c4)OCO5)n23)cc1,-,0,6.3µM,?,0,0
NC(=O)C1CCCN(C(=S)Nc2ccccc2)C1 (centres undefined),0,0,0,0,0,0
CC1CCN(C(=O)COC(=O)c2cc3ccccc3oc2=O)CC1,-,-,?,-,-,0
O=C(NCCSCc1c(F)cccc1Cl)Nc1ccccc1,?,31.7,0,?,75.0,0
COc1ccc(C(=O)C2CCCN(Cc3ccc4nonc4c3)C2)c(OC)c1 (centres undefined),?,0,?,0,0,0
Cc1ccc(CCNC(=O)CS(=O)Cc2nc(-c3cccs3)oc2C)cc1 (centres undefined),0,0,0,0,0,0
Cc1ccc(C(=O)c2coc3ccc(OCC(=O)O)cc23)cc1,-,22,0,0,35,0
CCCN1CCN(CC(O)COC(c2ccc(OC)cc2)c2ccc(OC)cc2)CC1 (centres undefined),0,0,0,0,0,0
COc1ccccc1NC(=O)c1ccc2[nH]c(C)c(C)c2c1,0,40,?,0[0.00184 µM],128,0
COc1ccc(C(=O)N2CCCC(Nc3ccc(F)cc3)C2)cc1F (centres undefined),10µM,0,0,0,0,0
CCC(=O)NC(=S)Nc1ccc(NC(=O)c2ccco2)c(OC)c1,0,0,0,0,+,0
COc1ccc(S(=O)(=O)N2CCOCC2)cc1NC(=O)C1CCN(S(=O)(=O)c2ccc(Cl)cc2)CC1,-,-,0,-,-,0
O=C1C2CC=C(Cl)CC2C(=O)N1CCc1ccccc1 (centres undefined),-,0,0,?,0,0
CCCCC[C@@H](C)N1C[C@H](COCc2ccccc2)Oc2cc(N3CCC[C@@H]3COC)ccc2S1(=O)=O,-,-,-,-,-,0
Fc1ccc(OCc2nc(-c3ccc(Br)o3)no2)c(F)c1,?,18,?,-,62,0
O=C(Nc1cc(S(=O)(=O)N2CCCCC2)ccc1Cl)c1ccc(F)cc1,?,-,?,?,-,0
O=C(COc1ncnc2ccccc12)c1ccc2c(c1)OCCO2,0,55,0,0,132,0
O=C(c1ccc(CS(=O)Cc2ccc(Cl)cc2)o1)N1CCN(c2ccccn2)CC1 (centres undefined),10µM,0,0,0,0,0
